Hits are enriched below; roughly 1.5% of the tested compounds scored in any of these assays.
PvdQ acylase: blocks Pseudomonas aeruginosa PvdQ acylase activity | purified PvdQ acylase, fluorescence plate reader | hit rate 0.063% among 340,000 | AID 488965 | inhibition, % at 10 µM; in the data active = inhibition above about 30%, passing the limit was not always enough
N-glyco inh: blocks N-linked glycosylation in D54 reporter cells | hit rate 0.23% among 360,000 | reporter increase, % at 12.5 µM | D54 ERlucT glycosylation luciferase reporter, 24 h; percent of 100 nM tunicamycin response;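 active = mean luciferase reporter signal, scaled so untreated is 0 and the glycosylation-blocking control 100, at or above a set limit in every replicate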;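 also: luciferase carries N-glycosylation sites so blocking glycosylation raises the light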
RAD54 inh: blocks human RAD54 Holliday junction branch migration | AID 602329 | FAM/BHQ fluorescence | Q92698 | hit rate 0.14% among 360,000 | inhibition, % at 10.4 µM;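 active = mean normalized replicate activity at least 40 and at least half of replicates scoring 40 or more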;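 also: inhibitors cause a drop in the FAM fluorescence signal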
Target sequence (Q92698 whole entry, looked up): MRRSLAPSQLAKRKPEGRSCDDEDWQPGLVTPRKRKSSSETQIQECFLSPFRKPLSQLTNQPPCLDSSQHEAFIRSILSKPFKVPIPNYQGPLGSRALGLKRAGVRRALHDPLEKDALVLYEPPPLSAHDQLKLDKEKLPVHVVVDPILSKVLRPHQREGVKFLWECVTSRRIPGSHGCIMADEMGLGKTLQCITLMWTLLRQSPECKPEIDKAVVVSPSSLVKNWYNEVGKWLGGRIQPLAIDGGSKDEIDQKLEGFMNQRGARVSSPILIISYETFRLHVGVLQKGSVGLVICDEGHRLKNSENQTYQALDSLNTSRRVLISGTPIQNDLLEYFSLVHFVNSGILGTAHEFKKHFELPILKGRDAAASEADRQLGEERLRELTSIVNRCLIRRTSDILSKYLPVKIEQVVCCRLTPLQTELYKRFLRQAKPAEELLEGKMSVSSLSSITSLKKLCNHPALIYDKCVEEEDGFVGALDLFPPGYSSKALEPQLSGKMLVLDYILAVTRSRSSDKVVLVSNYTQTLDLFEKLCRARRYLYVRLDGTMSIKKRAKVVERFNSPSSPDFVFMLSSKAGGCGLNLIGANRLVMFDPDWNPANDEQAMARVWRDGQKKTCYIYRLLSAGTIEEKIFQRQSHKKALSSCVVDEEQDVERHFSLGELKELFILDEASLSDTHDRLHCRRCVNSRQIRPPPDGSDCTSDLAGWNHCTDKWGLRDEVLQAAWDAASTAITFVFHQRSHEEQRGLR
F508del corr: correctors of CFTR F508del function in bronchial epithelial cells; CFBE cells, YFP halide quenching; stimulated with forskolin plus potentiator P3; % fluorescence drop versus neutral controls; activity (quench increase), % at 7.58 µM; hit rate 0.36% among 350,000;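 active = mean added fluorescence quench of at least 8% versus neutral control, with both replicates also reaching 8%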;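 also: cells transiently co-express mutant CFTR-F508del with the halide-sensitive YFP; corrector assay measuring rescue of mutant channel to the surface after 24 h compound exposure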
RAD52 inh: inhibitors of human RAD52 DNA annealing. recombinant RAD52 DNA annealing, FRET fluorescence. inhibition, % at 18.7 µM. hit rate 0.46% among 360,000;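 active = every replicate showing at least 50% inhibition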
dFosB act-1: activators of mouse delta FosB homodimer; P13346; purified delta FosB, TAMRA-CDK5 oligo fluorescence polarization; percent of positive-control signal above neutral wells; activation, % at 25 µM; hit rate 0.99% among 340,000;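 active = mean activation above about 17%, with every replicate also reaching it, limit read from the data, passing the limit was not always enough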
dFosB act-2: enhances mouse delta FosB homodimer binding to DNA. shares compounds with dFosB act-1. purified delta FosB, TAMRA-CDK5 oligo fluorescence polarization; normalised: neutral wells 0, positive control 100. activation, % at 24.9 µM. 2,400 tested, under 10 active;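 active = highest replicate activation at or above 34% and every replicate reaching that threshold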;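 also: higher polarization means more probe DNA bound by delta FosB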
Numbers stand for hits; 0 = inactive; ? = inconclusive; - = no result shown.

SMILES	PvdQ acylase	N-glyco inh	RAD54 inh	F508del corr	RAD52 inh	dFosB act-1	dFosB act-2
O=C(Cc1nnc(NC(=O)c2ccccc2)s1)N/N=C/c1ccco1	0	0	0	0	0	21	0
CO[C@@H]1CN(C)C(=O)c2ccc(NC(=O)C3CCCC3)cc2OC[C@@H](C)N(C(=O)Nc2ccc(C(F)(F)F)cc2)C[C@H]1C	-	-	0	0	0	-	-
Cc1cc(Br)ccc1SCC(=O)OCC(O)=C(C#N)c1nc2ccccc2[nH]1	0	0	0	0	0	0	-
C/C=C/c1ccc2c(c1)O[C@H](CN(C)Cc1ccc(C(=O)O)cc1)[C@H](C)CN([C@@H](C)CO)S2(=O)=O	-	-	0	0	0	-	-
CN(Cc1ccccc1)C(=O)c1cc2ccccc2o1	0	0	-	0	0	0	-
COc1cccc(Oc2ccc(C(F)(F)F)cc2NC(=O)CN2C(=O)NC3(CCCC3)C2=O)c1	0	86	0	0	0	45	0
C=CCNc1nc(Nc2ccc(-c3nc4ccccc4o3)cc2)nc(N2CCOCC2)n1	0	0	0	0	0	28	0
Cc1ccc(NC(=O)NNC(=O)COc2ccc([N+](=O)[O-])cc2)cc1C	0	0	0	0	0	32	0
CC(=O)Nc1ccc(-c2csc(NC(=O)CCNC(=O)c3ccco3)n2)cc1	0	0	0	0	0	0	-
Cc1ccc(C)c(Cn2c(=O)n(-c3ccc(CC(=O)NCc4ccco4)cc3)c(=O)c3sccc32)c1	0	0	0	0	0	30.4	0
CCCNC(=O)N[C@@H]1CC[C@@H](CCn2cc(-c3cccc(F)c3)nn2)O[C@H]1CO	-	-	0	0	0	-	-
O=C(C[C@H]1CC[C@@H]2[C@H](COC[C@@H](O)CN2CC2CCCC2)O1)NCC1CC1	-	-	-	0	0	-	-
COc1ccc(NC(=O)Cn2nnc(C(=O)Nc3ccc(F)c(Cl)c3)c2N)cc1OC	0	0	0	0	0	23	0
COc1ccccc1S(=O)(=O)N1C[C@@H]2N[C@H](C1)C2c1ccc(-c2ccccc2)cc1 (stereo partly specified)	-	-	-	0	0	-	-
O=C(O)C[C@H]1C=C[C@H](NC(=O)CCN2CCCCC2)[C@@H](CO)O1	-	-	-	0	0	-	-
CN(C)CC#Cc1ccc([C@@H]2[C@H]3CN(CC4CCOCC4)CCCCN3[C@H]2CO)cc1	-	-	0	0	0	-	-
O=C(c1ccc(Cn2c(=S)[nH]c3ccc(Br)cc3c2=O)cc1)N1CCN(C2CCCCC2)CC1	0	0	0	0	0	31	0
O=C(C[C@H]1CC[C@@H]2[C@H](COC[C@H](O)CN2C(=O)Nc2ccccc2)O1)NC1Cc2ccccc2C1	-	-	0	0	0	-	-
COc1ccc(S(=O)(=O)N[C@H]2C=C[C@H](CC(=O)N3CCC(Cc4ccccc4)CC3)O[C@@H]2CO)cc1	-	-	0	0	0	-	-
Cc1ccc(CNC(=O)Cc2ccc(-n3cccc3)cc2)cc1	0	0	0	-	-	0	-
COc1cc2c(c(OC)c1OC)-c1ccc(N(C)CC(OC)OC)c(=O)cc1[C@@H](NC(C)=O)CC2	0	0	-	0	0	0	-
COCCCNC(=O)Cn1nnc(-c2ccc(NC(=O)c3ccc(F)cc3)cc2)n1	0	0	0	-	-	35	0
COc1ccc2c3c(n(C)c2c1)[C@H](CO)N(C(C)=O)CC31CCN(S(=O)(=O)c2ccccc2)CC1	-	-	-	0	0	-	-
COc1ccc(Nc2nnc(SCC(=O)/C=C3/N(C)c4ccccc4C3(C)C)s2)cc1	0	0	0	-	-	42.8	0
CC(=O)c1c(C)[nH]c(C(=O)OCC(=O)N2CCc3ccccc32)c1C	0	0	0	-	-	29	0
SMILES	PvdQ acylase	N-glyco inh	RAD54 inh	F508del corr	RAD52 inh	dFosB act-1	dFosB act-2
CCCNc1c(NS(=O)(=O)c2ccc(C3CCCCC3)cc2)c(=O)oc2ccccc12	0	0	0	-	-	82.1	0
Cc1ccc(Cn2c(=O)n(CCC(=O)NCc3ccc4c(c3)OCO4)c(=O)c3ccccc32)cc1	0	0	0	-	-	28	0
COc1ccc2c3c(n(C)c2c1)[C@H](CO)NCC31CCN(Cc2ccccc2Cl)CC1	-	-	-	0	-	-	-
CN1/C(=C/C(=O)CSc2ccccc2C(=O)O)C(C)(C)c2ccccc21	0	0	0	0	0	19.2	0
CO[C@@H](CN(C)S(=O)(=O)c1ccc(C)cc1)[C@H](C)CN(Cc1ccccc1Cl)[C@@H](C)CO	-	-	0	0	0	-	-
CC(=O)c1sc(NC(=O)c2ccc(C)c(C)c2)nc1C	0	0	-	0	0	23	0
C[C@@]12C(=O)Nc3ccc(Br)cc3C(=O)N1[C@H]1c3cc(Br)ccc3OC[C@@H]1[C@@H]2c1ccccc1	0	0	0	0	0	38	0
N#Cc1ccc(-c2ccc(F)cc2)nc1SCC(=O)Nc1sc2c(c1C#N)CCC2	0	0	0	-	-	37	0
Cc1cc(NCc2ccccn2)n2ncc(-c3ccc(Cl)cc3)c2n1	0	0	0	0	0	0	-
O=C(NCC1CCCO1)c1ccc2c(=O)n(Cc3cccc(Br)c3)c(=S)[nH]c2c1 (stereo unspecified)	0	0	0	0	0	44	0
O=C(C[C@H]1CC[C@@H]2[C@H](COC[C@@H](O)CN2Cc2cccc(-c3ccncc3)c2)O1)N1CCN(c2ccccc2)CC1	-	-	0	0	0	-	-
Cc1cccc(C)c1NC(=O)CN1C(=O)CCSc2ccc(S(=O)(=O)N3CCCC3)cc21	0	0	0	0	0	47.7	0
COc1ccc(C(=O)c2ccc(OC)c(OC)c2)cc1OC	0	0	-	-	-	0	-
COc1cc2c(cc1OC)-c1cc3ccc4c(c3c[n+]1CC2)OCO4	0	0	0	0	0	38	0
CC(=O)n1cc(/C=N/NC(=O)c2ccccc2O)c2ccccc21	0	0	0	0	0	29	0
COc1ccc(S(=O)(=O)N(C)C[C@H]2Oc3ccc(NS(=O)(=O)c4ccc(C)cc4)cc3C(=O)N([C@H](C)CO)C[C@@H]2C)cc1	-	-	-	0	0	-	-
CN(C)c1nc(NCc2ccccc2)nc(N/N=C/c2cccc(Br)c2)n1	0	0	0	0	0	57	0
O=C(NCc1ccc(F)cc1)NC(=O)c1ccc(Cl)cc1	0	0	0	0	0	32	0
O=C(C[C@H]1C=C[C@@H](NC(=O)C2CCOCC2)[C@H](CO)O1)Nc1ccc(-c2ccccc2)cc1	-	-	0	0	0	-	-
COc1ccc(C(=O)Nc2ccc(/C(C)=N/NC(=O)c3ccncc3)cc2)cc1	0	0	0	0	0	39.8	0
CCCCCCCCC[n+]1cccc2c3ccccc3ccc21	0	?	-	-	-	0	-
COc1cccc(NC(=O)CN(C)C(=O)CN2C(=O)NC3(CCCC3)C2=O)c1	0	0	0	0	0	0	-
Cc1cccc(NS(=O)(=O)c2ccc3c(c2)Cc2cc(S(=O)(=O)Nc4cccc(C)c4C)ccc2-3)c1C	0	0	0	0	0	24.3	0

Screening results as filed in PubChem BioAssay.
